Bioassay records: PubChem BioAssay, University of Kansas High Throughput Screening Laboratory
Sampled rows, rich in hits. Any-hit rate of the full collection: about 3.5%.
mHTT CaM bind – mHTT-calmodulin interaction abrogation | P42858 | AlphaScreen His-mHTT/GST-CaM binding, luminescence | 190,000 tested, 3.6% active | inhibition, % at 15 µM;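 note: 0% = both proteins with DMSO and 100% = one protein alone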
Pf apPOL block – Pf-apPOL DNA polymerase inhibition | Recombinant Pf-apPOL, molecular beacon fluorescence, 1.5 h | inhibition, % at 10 µM | 210,000 tested, 0.25% active | AID 1794808
Numbers without * were called inactive; i = inactive; x = no result given. Cut-off read from the data, not from the text of the source: active = inhibition above about 50%; inactive = the rest.

SMILES	mHTT CaM bind	Pf apPOL block
COc1ccccc1NC(=O)c1cc(C)n(CCN2CCCC2)c1C	20	1
COc1cc(/C=C/[N+](=O)[O-])cc(I)c1O	52*	-3
Cc1ccc(NC(=O)CN2C(=O)C(C)N=C(c3ccccc3)c3ccccc32)c(Cl)c1 (stereo unspecified)	4	-14
ClC1=C(Cl)C2(Cl)C3COCOCC3C1(Cl)C2(Cl)Cl (stereo unspecified)	-40	-4
NCCc1cc(O)c(O)cc1O	31	x
O=C1C2CCCN2C(c2cccnc2)N1c1ccc(Cl)c(Cl)c1 (stereo unspecified)	21	-2
O=C(Cc1c[nH]c2ccccc12)N1CCCN(C2CCN(CC3CC3)C2=O)CC1 (stereo unspecified)	2	7
COC(=O)C1=C(N)Oc2c(oc(CO)cc2=O)C12C(=O)N(CC(N)=O)c1ccccc12 (stereo unspecified)	-5	2
CCOc1cc(C(c2c(O)c3ccccc3oc2=O)c2c(O)c3ccccc3oc2=O)ccc1O	84*	-10
NC(Cc1cc(O)c(O)cc1O)C(=O)O (stereo unspecified)	x	81*
COc1cc(CN2CCN(c3cccc(Cl)c3)CC2)cc(I)c1O	58*	-6
Cc1ccc2c(CN3CC4CC(C3)c3cccc(=O)n3C4)cc(=O)oc2c1C (stereo unspecified)	3	19
CC(C)(C)c1[nH]nc2c1C(c1ccc(F)c(Br)c1)C(C#N)=C(N)O2 (stereo unspecified)	45	2
CC(C)OC(=O)N1CCN(/C(N)=N/[N+](=O)[O-])CC1	i	4
Ic1ccc2c(c1)C1C=CCC1C(c1cccnc1)N2 (stereo unspecified)	97*	-3
CC(C)(NO)C(=O)c1ccccc1	x	23
COc1cc(/C=C/[N+](=O)[O-])cc(I)c1OCc1ccccc1	4	-4
CC1N=C(c2ccccc2)c2ccccc2N(CC(=O)Nc2ccc(F)cc2Cl)C1=O (stereo unspecified)	5	-19
COc1ccc(CN2CCN(c3cccc(Cl)c3)CC2)cc1O	12	-5
COc1cc(C=C(C#N)C#N)cc(OC)c1OC	-3	x
Nc1cc2nc3ccccc3nc2cc1N	19	x
N#CC(C#N)=Cc1ccc([N+](=O)[O-])s1	44	x
CCCC12CN3CCN(CC(C)(C3)C1O)C2 (stereo unspecified)	1	-6
S=C(SSC(=S)N1CCCCC1)N1CCCCC1	51*	x
Cn1c(=O)c2c(c3ccccc31)NC(=S)NN=C2	97*	x
SMILES	mHTT CaM bind	Pf apPOL block
COc1ccc(NC(=O)c2nc(C)n(C3CCN(C)CC3)c2C)c(OC)c1	21	59*
O=Cc1nc2ccccc2n1Cc1ccccc1	35	-5
COc1ccc(-n2cnc3cc(C(=O)N4CCC5(CC4)OCCO5)ccc32)cc1	6	-2
O=C(O)c1cccc2c1NC(C(=O)O)C1CC(Sc3ccccc3[N+](=O)[O-])C(Cl)C21 (stereo unspecified)	77*	-5
O=C1c2ccccc2-c2c3c(cc4ccnc1c24)OCO3	x	77*
COc1ccc2c(c1)OC(=Cc1ccc(OC(=O)N(C)C)cc1)C2=O	9	-33
CCn1c(C2CCCNC2)n[nH]c1=O (stereo unspecified)	0	-5
COc1cc(C=C2Oc3c(ccc(OC(=O)N(C)C)c3C)C2=O)cc(OC)c1OC	9	-2
O=C(c1ccc2c(c1)ncn2-c1ccc(OCc2ccccc2)cc1)N1CCC2(CC1)OCCO2	52*	-6
Cc1cccc(N2CCN(Cc3cccc(F)c3)CC2)c1C	-20	4
COc1cc(/C=C/[N+](=O)[O-])c(OC)cc1C	25	-4
CCOc1cc(/C=C/[N+](=O)[O-])cc(I)c1O	57*	-2
COc1cc(C=C2C(=O)NC(=O)NC2=O)ccc1OCC(=O)O	4	-1
O=Cc1nc2ccccc2n1Cc1ccc(Cl)cc1Cl	95*	-6
CC1N=C(c2ccccc2)c2ccccc2N(CC(=O)Nc2ccc(F)c(Cl)c2)C1=O (stereo unspecified)	66*	-19
COc1ccc(N=Cc2cc3c(cc2O)OC(N)=C(C#N)C3c2ccco2)cc1 (stereo unspecified)	71*	-3
O=C1c2ccccc2C(=O)c2ccccc21	x	3
CC12CCC3C(CC=C4CC(O)CCC43C)C1CC(=Cc1cccc(F)c1)C2=O (stereo unspecified)	-6	-6
CC12CCC3C(CCC4CC(O)CCC43C)C1CC(=Cc1cccc(Cl)c1Cl)C2=O (stereo unspecified)	7	-3
CC(=O)Nc1ccc(Br)cc1C(=O)c1ccccc1Cl	1	2
COc1cc(Br)cc(/C=C/[N+](=O)[O-])c1O	72*	-1
S=C(S)N1CCCCC1	x	1
CCC1(c2ccccc2)C(=O)NC(=O)N(C(=O)c2ccc(F)cc2)C1=O (stereo unspecified)	1	-7
Fc1cccc(CN2CCN(c3ccccc3)CC2)c1	2	0
Cc1ccc(N2CCN(CCc3ccccc3)CC2)cc1	15	-3
SMILES	mHTT CaM bind	Pf apPOL block
O=[N+]([O-])c1ccc(NCc2ccco2)c2nonc12	x	3
COc1ccc(OC)c(NC(=O)c2nc(C)n(C3CCN(C)CC3)c2C)c1	27	-5
O=C1C2CCCN2C(c2ccncc2)N1c1ccc(Cl)c(Cl)c1 (stereo unspecified)	85*	0
COc1ccc(N2CCN(Cc3ccc(Cl)cc3Cl)CC2)cc1	61*	-5
O=[N+]([O-])c1cc2c(cc1CNCCc1c[nH]c3ccccc13)OCO2	68*	-2
COc1cc(CNCCc2c[nH]c3ccccc23)c([N+](=O)[O-])cc1OC	14	-1
Cc1cccc(N2CCN(CCc3ccccc3)CC2)c1C	100*	-2
C#CCOc1c(I)cc(/C=C/[N+](=O)[O-])cc1OC	14	0
